EWS-Fli inh: EWS/Fli-driven NR0B1 reporter inhibitors, primary screen, A673 cells, NR0B1 luciferase, luminescence, MLPCN library; viability-normalised; inhibition, % at 12.6 µM; hit rate 0.67% among 350,000;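 active means mean inhibition of at least 50% after viability correction, with every replicate also passing that limit; inconclusive means mean reaches 50% but only one of two replicates passes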;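 further: firefly luciferase signal divided by Alamar Blue viability fluorescence both relative to DMSO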
TWEAK Fn14 block: inhibitors of TWEAK-Fn14 signaling, primary screen, luciferase reporter cells, uHTS | TWEAK-stimulated Fn14 reporter cells, luciferase luminescence, 8 h | inhibition, % at 10 µM | hit rate 2% among 360,000 | AID 1159606, 2016; in the data active means inhibition above about 50%
LGR2 inh: inhibitors of bursicon-induced LGR2 CRE-luciferase signal, primary screen, cell-based, HEK293, CRE-luciferase reporter, bursicon stimulation | hit rate 0.35% among 380,000 | AID 720647, 2013 | bursicon-stimulated, 4 h | inhibition, % at 9.99 µM;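 active means drop in luminescence signal, shown as inhibition above about 50% in the replicate tests, limit read from the data, passing the limit was not always enough; inconclusive means probably only some replicates passing the limit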;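 further: agonist challenge used bursicon conditioned medium at about half maximal strength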
PAX8 reporter: inhibitors of PAX8-driven TPO luciferase reporter, primary screen, RMG-I cells, single concentration. SteadyGlo, 24 h. inhibition, % at 12.6 µM. hit rate 1.2% among 360,000;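 active means mean replicate inhibition at least 60% with every replicate also reaching 60%; inconclusive means only one of the two criteria is met; inactive means mean below 60% and not all replicates reaching 60%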;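 further: luciferase light reporting Pax8 driven TPO promoter activity; plate controls were median of neutral control wells for no effect and mitoxantrone controls for full effect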
TROY NFkB inh: inhibitors of TROY-driven NF-kB signaling, primary screen, Q293 LMP1-TROYcd cells, NF-kB luciferase, uHTS. AID 1347056, 2019. hit rate 0.98% among 360,000. Q293 LMP1-TROYcd NF-kB luciferase reporter, 4 h. inhibition, % at 10 µM;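 active means compounds whose plate-normalised and pattern-corrected inhibition of the luciferase reporter signal at the single screening dose is 50% or more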
EBV LMP1 NFkB: EBV LMP1-driven NF-kappaB luciferase reporter inhibitors, primary screen, cell-based, luminescence, single point; hit rate 0.69% among 350,000; LMP1-induced NF-kappaB luciferase reporter cells; inhibition, % at 12.5 µM; AID 504558, 2011; in the data active means inhibition above about 41%; inconclusive means no clear call, values can overlap the other calls;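 further: 0% = neutral control wells and 100% = reference inhibitor control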
* = called active by the depositor. Shown are actives, neighbours in structure and some others; about 3.2% of the full set was active somewhere.

What do the screens show for `Cc1cc(=O)[nH]c(SCc2cccc3ccccc23)n1`?
EWS-Fli inh: 9.3; TWEAK Fn14 block: -5.5; LGR2 inh: -5.9; PAX8 reporter: 23.3; TROY NFkB inh: 19.1; EBV LMP1 NFkB: -6.5

What do the screens show for `CC1=CN2C(=N)/C(=C/c3ccc(C)o3)C(=O)N=C2S1`?
TWEAK Fn14 block: 65.8*; LGR2 inh: 37.3; PAX8 reporter: -65.4; TROY NFkB inh: 15.5; EBV LMP1 NFkB: 11.6

What do the screens show for `COc1ccccc1C#Cc1ccc2c(c1)O[C@@H](CN(C)C(C)=O)[C@H](C)CN([C@@H](C)CO)S2(=O)=O`?
EWS-Fli inh: 8.4; LGR2 inh: 1.3

What do the screens show for `COc1ccc(S(=O)(=O)N(CCCN2CCOCC2)Cc2cccc3ccccc23)cc1`?
TWEAK Fn14 block: 91.7*; EBV LMP1 NFkB: -0.2

How did O=C(Nc1ccccc1)N1CC(=O)N2[C@H](CO)[C@@H](c3ccc(C#CC4CC4)cc3)[C@@H]2C1 do in these assays?
EWS-Fli inh: -3.4; LGR2 inh: 1.5; PAX8 reporter: 21.0

Results for CCn1c(C)cc(/C=C2/SC(=S)NC2=O)c1C ?
EWS-Fli inh: 78.7*; TWEAK Fn14 block: -28.1; LGR2 inh: 1.6; PAX8 reporter: -4.1; TROY NFkB inh: 11.2; EBV LMP1 NFkB: -1.4

How did COC(=O)/C=c1\[nH]c2nnc(C)n2c1=O do in these assays?
EWS-Fli inh: 1.4; TWEAK Fn14 block: -11.8; LGR2 inh: 11.7; PAX8 reporter: 4.4; TROY NFkB inh: 50.1*; EBV LMP1 NFkB: -13.7

Results for Cc1sc2nc(SCC(=O)NCCO)n(C)c(=O)c2c1C ?
TWEAK Fn14 block: 7.7; PAX8 reporter: 12.7; TROY NFkB inh: -2.0; EBV LMP1 NFkB: 5.2

Results for COc1ccc(NC2=NCC(Cc3ccc(Br)cc3)S2)cc1 (stereo not drawn) ?
EWS-Fli inh: 11.6; TWEAK Fn14 block: 8.4; LGR2 inh: -4.4; PAX8 reporter: 5.9; TROY NFkB inh: 25.1; EBV LMP1 NFkB: 65.7*

What do the screens show for `CCCn1c2c(c(=N)c3c1CCC3)CCC2`?
EWS-Fli inh: 21.4; TWEAK Fn14 block: -23.8; LGR2 inh: 9.6; PAX8 reporter: 18.9; TROY NFkB inh: -8.2; EBV LMP1 NFkB: -2.9

How did CC(C)(C)N(Cc1ccc2c(c1)OCO2)C(=O)/C=C\S(=O)c1ccccc1 (stereo not drawn) do in these assays?
EWS-Fli inh: 46.5; TWEAK Fn14 block: 87.5*; LGR2 inh: 58.8*; PAX8 reporter: 95.3*; TROY NFkB inh: 27.9; EBV LMP1 NFkB: 18.6

What do the screens show for `O=C(Cc1ccccc1Cl)Nc1cccc(S(=O)(=O)N2CCOCC2)c1`?
EWS-Fli inh: 9.6; TWEAK Fn14 block: 90.4*; LGR2 inh: 7.2; PAX8 reporter: 15.1; TROY NFkB inh: 80.5*; EBV LMP1 NFkB: -3.5

What do the screens show for `Cc1ccc(NC(=O)NNS(=O)(=O)c2ccc(Br)cc2)cc1`?
TWEAK Fn14 block: -6.2; TROY NFkB inh: 0.3; EBV LMP1 NFkB: 66.4*

How did C[C@@H]1CN([C@H](C)CO)C(=O)c2cc(NC(=O)Nc3ccc(C(F)(F)F)cc3)ccc2O[C@@H]1CN(C)C(=O)Nc1ccc(C(F)(F)F)cc1 do in these assays?
EWS-Fli inh: -6.5; LGR2 inh: -22.1; PAX8 reporter: 12.7

What do the screens show for `Cc1ccc(-n2nc3cc(C)c(NC(=S)NC(=O)/C=C/c4ccco4)cc3n2)cc1`?
TWEAK Fn14 block: 39.5; LGR2 inh: -39.8; PAX8 reporter: -47.7; TROY NFkB inh: 69.4*; EBV LMP1 NFkB: -60.0

How did COc1ccc(S(=O)(=O)N(C)C[C@@H]2Oc3ccc(NC(=O)c4ccncc4)cc3CC(=O)N([C@@H](C)CO)C[C@H]2C)cc1 do in these assays?
EWS-Fli inh: -8.7; LGR2 inh: -3.1

How did N#CC1=C(N)N2C(=C(C#N)C13CCN(Cc1ccccc1)CC3)Nc1ccccc12 do in these assays?
TWEAK Fn14 block: -19.4; TROY NFkB inh: -35.7; EBV LMP1 NFkB: 5.8

What do the screens show for `C/C=C/c1ccc([C@H]2[C@@H](CNS(C)(=O)=O)N(CC3CC3)[C@H]2CO)cc1`?
EWS-Fli inh: -10.7; LGR2 inh: 3.5; PAX8 reporter: 4.8

What do the screens show for `C[C@H]1CN([C@@H](C)CO)C(=O)CCCn2cc(nn2)CO[C@H]1CN(C)C(=O)c1ccc(N2CCN(C)CC2)cc1`?
EWS-Fli inh: 5.8; LGR2 inh: 9.0; PAX8 reporter: -13.8

How did COc1cc(-c2nnc(COC(=O)C3c4ccccc4Oc4ccccc43)o2)cc(OC)c1OC do in these assays?
TWEAK Fn14 block: -19.0; TROY NFkB inh: 20.8; EBV LMP1 NFkB: -3.6

How did Cc1ccc2[nH]c(=O)c(CN(CCCN3CCOCC3)C(=O)NC3CCCCC3)cc2c1 do in these assays?
TWEAK Fn14 block: 5.0; TROY NFkB inh: 7.9; EBV LMP1 NFkB: -7.7

What do the screens show for `O=C1CCC(=O)N1CC1CC2CCC1C2` (stereo not drawn)?
EWS-Fli inh: 62.7*; TWEAK Fn14 block: -4.9; LGR2 inh: 11.5; PAX8 reporter: -0.8; TROY NFkB inh: -2.5; EBV LMP1 NFkB: 0.3

How did COc1ccc(C2c3sc(=O)[nH]c3SC3C(=O)N(c4ccccc4)C(=O)C32)cc1 (stereo not drawn) do in these assays?
EWS-Fli inh: -1.5; TWEAK Fn14 block: -18.8; LGR2 inh: 6.3; PAX8 reporter: -6.2; TROY NFkB inh: -32.5; EBV LMP1 NFkB: 11.7

How did COc1ccccc1NS(=O)(=O)c1cc(NC(=O)c2ccc3ccccc3n2)ccc1Cl do in these assays?
TWEAK Fn14 block: 19.0; LGR2 inh: -6.6; PAX8 reporter: -14.7; TROY NFkB inh: 6.5; EBV LMP1 NFkB: 0.5

Results for COc1cccc(CNc2nc3cc(-c4ccc(OC)c(OC)c4)sc3c(=O)n2C)c1 ?
EWS-Fli inh: 11.0; TWEAK Fn14 block: 53.6*; LGR2 inh: 3.1; PAX8 reporter: 12.2; TROY NFkB inh: 41.4

What do the screens show for `C[C@H]1CCCCO[C@@H](CN(C)S(=O)(=O)c2ccccc2)[C@@H](C)CN([C@@H](C)CO)C(=O)c2cc(NC(=O)NC3CCCCC3)ccc2O1`?
EWS-Fli inh: 14.1; LGR2 inh: 13.8; PAX8 reporter: 69.1*

How did O=C(Nc1nc2ccccc2[nH]1)c1cccc(Cl)c1 do in these assays?
EWS-Fli inh: -51.5; TWEAK Fn14 block: 25.7; LGR2 inh: -9.4; PAX8 reporter: -48.4; TROY NFkB inh: -51.7; EBV LMP1 NFkB: -10.2

What do the screens show for `CC1CCN(C(=O)c2nc[nH]c2C(=O)O[C@H](C)c2ccccc2)CC1`?
EWS-Fli inh: -3.7; TWEAK Fn14 block: 0.1; LGR2 inh: -8.7; PAX8 reporter: -21.9; TROY NFkB inh: 9.6; EBV LMP1 NFkB: -3.7

How did C[C@H](CO)N1C[C@H](C)[C@@H](CN(C)Cc2ccccc2)OCCCC[C@H](C)Oc2ccc(NC(=O)Nc3ccc4c(c3)OCO4)cc2C1=O do in these assays?
EWS-Fli inh: 63.7*; LGR2 inh: 7.6; PAX8 reporter: -15.3

Source: PubChem BioAssay
